# Test results from paper PMC4336329 (PLoS ONE, 2015).
# Out of some 310,000 compounds screened, about 14,000 (4.5%) showed an effect of 50% or more. The effect is printed as a negative number. The list comes from a sample in which strong results are over-represented; it also holds similar structures and randomly drawn compounds.
# Biological target: human ether-à-go-go-related gene (hERG) potassium channel (human, UniProt Q12809)
# Assay: primary screen, population patch clamp on CHO cells stably expressing hERG; higher = less effect of the substance
# 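Also: peak tail current of the secondary pulse compared with the same well before compound.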
# Chain of human ether-à-go-go-related gene (hERG) potassium channel (Q12809 whole entry, looked up): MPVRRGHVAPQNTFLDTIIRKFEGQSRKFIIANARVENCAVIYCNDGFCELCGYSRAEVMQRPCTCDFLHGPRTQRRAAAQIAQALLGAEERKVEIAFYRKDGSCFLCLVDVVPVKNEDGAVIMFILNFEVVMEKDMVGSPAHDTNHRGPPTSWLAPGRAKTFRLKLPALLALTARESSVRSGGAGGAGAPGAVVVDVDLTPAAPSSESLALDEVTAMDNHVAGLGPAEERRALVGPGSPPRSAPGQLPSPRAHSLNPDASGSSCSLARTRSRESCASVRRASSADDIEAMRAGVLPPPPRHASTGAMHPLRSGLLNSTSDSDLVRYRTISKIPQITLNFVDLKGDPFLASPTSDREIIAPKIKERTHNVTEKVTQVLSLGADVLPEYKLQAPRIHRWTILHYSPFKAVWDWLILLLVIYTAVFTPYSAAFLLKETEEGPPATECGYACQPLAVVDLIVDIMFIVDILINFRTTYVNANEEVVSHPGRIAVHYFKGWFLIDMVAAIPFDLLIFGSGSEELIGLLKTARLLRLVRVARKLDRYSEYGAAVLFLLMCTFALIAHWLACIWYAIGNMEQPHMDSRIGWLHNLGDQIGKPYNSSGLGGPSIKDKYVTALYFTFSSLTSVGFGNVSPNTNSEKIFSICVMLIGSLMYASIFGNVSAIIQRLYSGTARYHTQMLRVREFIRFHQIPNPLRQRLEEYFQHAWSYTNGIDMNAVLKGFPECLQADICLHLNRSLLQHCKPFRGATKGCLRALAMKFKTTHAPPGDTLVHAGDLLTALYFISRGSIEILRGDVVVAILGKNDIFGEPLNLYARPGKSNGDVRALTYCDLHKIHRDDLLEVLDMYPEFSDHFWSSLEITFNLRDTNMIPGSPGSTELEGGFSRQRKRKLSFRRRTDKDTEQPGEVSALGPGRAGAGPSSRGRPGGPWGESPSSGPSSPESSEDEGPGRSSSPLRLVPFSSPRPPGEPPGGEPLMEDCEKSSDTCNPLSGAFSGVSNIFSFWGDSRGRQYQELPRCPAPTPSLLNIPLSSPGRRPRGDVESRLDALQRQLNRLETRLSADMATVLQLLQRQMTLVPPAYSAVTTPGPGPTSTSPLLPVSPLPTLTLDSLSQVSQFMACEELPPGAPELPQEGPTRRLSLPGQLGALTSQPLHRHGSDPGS
row,SMILES,"hERG current change (%, negative = inhibition) at 10uM [%]"
1,CC(=O)N1CCN(c2ccc(NC(=O)c3ccc(C)cc3)cc2)CC1,5.89
2,CCN(C(=O)CN1CCOCC1)c1c(N)n(Cc2ccccc2)c(=O)[nH]c1=O,22.2
3,O=C1/C(=C\c2cccnc2)CN(Cc2ccccc2)C/C1=C\c1cccnc1,-29.4
4,CN(C)CCCN(C(=O)c1ccc(Br)s1)c1nc2cc3c(cc2s1)OCCO3.Cl,-33.9
5,COc1ccc(N2CCN(C(=O)CCNS(=O)(=O)c3cccs3)CC2)cc1,-26
6,CCNC(=O)/C=C/c1ccccc1[N+](=O)[O-],8.82
7,O=C(COc1ccc(-n2ccnc2)cc1)Nc1cccc(F)c1,-54.6
8,Cc1ccc(S(=O)(=O)N2CCOCC2)cc1C(=O)NCc1ccccc1CN1CCCC1,-53
9,CCN(CC)C(=O)c1cc2c(=O)c3cc(Cl)ccc3oc2nc1C,-66.1
10,C/C(=N\NC(=O)c1ccc(CSc2nncn2C)cc1)c1ccc(C#N)cc1,-26
11,CC(=O)Nc1c(O)nc(C)[nH]c1=O,6.51
12,CCCNC(=S)N1CCN(c2nc(C)nc3sc4c(c23)CCCC4)CC1,-31.5
13,COc1ccccc1NC(=O)N1CCC(C(=O)c2ccc(F)cc2)CC1,0.487
14,COc1ccc(C(=O)C2CCN(CC(=O)Nc3ccc(C)cc3)CC2)cc1,-53.4
15,O=c1[nH]n2c(=O)c3c([nH]c2c1N=Nc1cccc(Cl)c1)CCCC3,3.75
16,O=C(CCCn1c(=O)oc2ccccc21)N1CCN(c2ccc(F)cc2)CC1,-63.9
17,NC(=O)C1CCN(C(=O)/C(=C/c2ccco2)NC(=O)c2ccccc2)CC1,11.2
18,CCN(c1ccccc1)S(=O)(=O)c1ccc(Cl)c(C(=O)N(CC2CCCO2)C2CCS(=O)(=O)C2)c1 (centres unmarked),-5.04
19,Cc1ccc2[nH]c3c(=O)n(CC(=O)NCCCN(C)Cc4ccccc4)ncc3c2c1,-31.6
20,COc1cc(CNCCCN2CCOCC2)ccc1OCC(=O)NC(C)(C)C.Cl,21
21,Cc1ccc(S(=O)(=O)N2CCCCC2C(=O)O)cc1 (centres unmarked),6.47
22,O=C(COc1coc(CN2CCN(c3ccccc3)CC2)cc1=O)NC1CCCCC1,-46.1

row,SMILES,"hERG current change (%, negative = inhibition) at 10uM [%]"
1,COc1ccccc1CCc1nnc(CCC(=O)N(C)Cc2cccc3cnccc23)o1,-35.3
2,CCOC(=O)CNC(=S)N(Cc1ccccc1F)C1CCCCC1,-73
3,CCOc1ccc(CN(C)CCc2ccccn2)cc1.O=C(O)C(=O)O,-77.8
4,CC(=O)NC1(C(F)(F)F)N=C2SCCN2C1=O (centres unmarked),7.4
5,Cc1cccc(-c2nsc(SCC(=O)NCc3ccco3)n2)c1,15
6,O=C(c1cccs1)c1coc2ccc(O)c(CN3CCOCC3)c12,-69.1
7,CCO[C@H]1OC(C(=O)NCc2ccccc2)=C[C@@H](C2CCCCC2)[C@@H]1CCCO,-19.8
8,CCC(=O)N(CCC(c1ccccc1)c1ccco1)Cc1cccs1 (centres unmarked),-15.9
9,COc1ccc(/C=C/C(=O)Nc2ccc(NC(C)=O)cc2)cc1S(=O)(=O)N1CCOCC1,1.65
10,COc1ccc(N2CCN(CC(=O)Nc3cc(C)on3)CC2)cc1.O=C(O)C(=O)O,0.616
11,COC(=O)CCCC(=O)N1CCC(CCC(=O)NC2CC2)CC1,16.6
12,Cc1cc(OCC(=O)NCC(O)c2ccccc2)c2c3c(c(=O)oc2c1)CCCC3 (centres unmarked),12.1
13,Cc1c(Cl)cccc1NC(=S)NCc1ccco1,4.12
14,CC(C)(C)NC(=O)NC(=O)CN1CCN(c2ncc(C(F)(F)F)cc2Cl)CC1,-13.3
15,CCCCN(CC)C(=O)c1cc2cc3ccc(Cl)cc3nc2o1,-9.93
16,O=C(NCCOc1ccc2ccccc2c1)c1cncc(Br)c1,3.79
17,Cl.Fc1ccc(C(c2nnnn2C2CCCC2)N2CCN(Cc3ccncc3)CC2)cc1 (centres unmarked),-24.8
18,OC(COc1ccc2c(c1)CCC2)CN1CCN(c2ccccc2F)CC1 (centres unmarked),-14.6
19,Clc1ccc(CN2CCC(Cc3ccccc3)CC2)cc1,-40.9
20,COC(=O)c1cc2ccsc2n1Cc1nc(-c2ccc(Cl)cc2)oc1C,7.33
21,C/C(=N\NC(=O)c1cc(-c2ccc(Br)s2)[nH]n1)c1ccncc1,11.1
22,CC(C)(C)c1csc(NC(=O)c2c(F)c(F)c(F)c(F)c2F)n1,-63.9

row,SMILES,"hERG current change (%, negative = inhibition) at 10uM [%]"
1,Cc1cnc2c(c1)C(=O)c1ccccc1-2,13.6
2,CC1CCCN(CCCNC(=O)c2nn(C)c3c2CSc2ccccc2-3)C1 (centres unmarked),-72.5
3,COc1ccccc1/C=C/C(=O)Nc1nc(N)n(-c2ccccc2)n1,-33.8
4,CCCCNC(=O)CSc1nc2ccc(N3CCOCC3)cc2c(=O)n1CCc1ccccc1,-19.3
5,Cc1ccccc1C(=O)Nc1ccccc1C(=O)NC1CC1,6.72
6,O/N=C/c1cn(-c2ccccc2)nc1-c1cccnc1,-31.6
7,COc1ccc(C(=O)O)cc1S(=O)(=O)N(C)C,16.6
8,Cc1ccc2[nH]c(SCC(=O)N3CCOCC3)nc2c1C,8.6
9,CCCN(CCC)CCCNC(=S)Nc1ccc2nc(N3CCN(C)CC3)cc(C)c2c1,8.86
10,CCC(C)N(C(=O)COC(=O)CNC(=O)c1ccccc1F)C1CCS(=O)(=O)C1 (centres unmarked),4.36
11,CCN(CC)CCNC(=S)Nc1ccc2nc(N3CCCC3)cc(C)c2c1,-8.93
12,Cc1cc(Cl)ccc1OCCCC(=O)NCCCn1ccnc1,-68.1
13,Cc1cccn2c(=O)c(C=O)c(N3CCN(c4ccc(F)cc4)CC3)nc12,-22.1
14,COc1ccc(OCCn2c(=O)sc3ccccc32)cc1,-8.81
15,COc1cc(C(=O)NC2CCN(Cc3ccccc3)CC2)cc(Cl)c1OC(C)C,-61.2
16,COc1ccccc1CNC(=O)C1CC2Cn3c(nc4cc5ccccc5cc43)C2N1C (centres unmarked),-43.8
17,CCCCCn1c(SCC#N)nc2cc(C(=O)NCC3CCCO3)ccc2c1=O (centres unmarked),-52.7
18,NC(=O)[C@@H]1CCCN1Cc1nc(Cc2ccccc2F)no1,7.29
19,O=C(O)CSc1ncnc2c1sc1nc(-c3ccccc3)c3c(c12)CCC3,10.3
20,O=C(NCc1ccco1)c1cnc2ccccn2c1=O,-3.03
21,Fc1ccc(CN2CCSCC2)cc1Br,-11.1
22,CN(C)c1ccc(/C=C(\NC(=O)c2ccccc2)C(=O)NCCCN2CCOCC2)cc1,-10.4

row,SMILES,"hERG current change (%, negative = inhibition) at 10uM [%]"
1,Oc1ccc(/C=N/Nc2nc(-c3cccnc3)nc3ccccc23)c(O)c1,-2.97
2,CSc1nc(C)c(Oc2ccccc2)c(=O)n1C,5.82
3,NC(=O)c1cccnc1Oc1cccc(Cl)c1,11.8
4,Cc1ccccc1OCCn1cnc2cc([N+](=O)[O-])ccc2c1=O,-7.38
5,COc1ccc(OC)c(-n2c(CN3CCC(C(N)=O)CC3)nc3ccccc3c2=O)c1,-0.126
6,Cc1ccc2oc(=O)c3cc(C(=O)NCCCN4CCN(C)CC4)sc3c2c1,-5.62
7,COC(=O)C1=C(c2ccc(F)cc2OCc2ccccc2)C[C@@H]2CC[C@H]1N2C(=O)NCCO,3.42
8,Cc1ccc(NC(=O)c2sc(Cl)nc2-c2ccccc2)cc1C,3.94
9,CCN(CC)C(=O)C1CCN(Cc2cn(C)nc2-c2ccc(Oc3ccccc3)cc2)CC1,-46.9
10,O=C(CN1C(=O)c2ccccc2C1=O)NCc1ccncc1,-33.1
11,O=C(CCN1CCN(Cc2ccccc2)CC1)NNC(=O)Cc1ccc(Cl)c(Cl)c1,-74.7
12,O=C(OCCOCCN=C1NS(=O)(=O)c2ccccc21)C1CC(=O)N(c2ccccc2)C1 (centres unmarked),13.1
13,COc1ccccc1C(=O)C1CCCN(Cc2ccc(Oc3ncccn3)cc2)C1 (centres unmarked),-40.6
14,Cc1ccccc1N1CCN(C2CCCN(C(=O)c3ccc(Cl)s3)C2)CC1 (centres unmarked),-46.8
15,Cc1c(NC(NC(=O)CF)C(Cl)(Cl)Cl)c(=O)n(-c2ccccc2)n1C (centres unmarked),4.94
16,Nc1nc(NC(=O)/C=C/c2ccc(F)cc2)nn1-c1ccccc1,-53.4
17,Cc1nc(Sc2ccc(Cl)cc2)c(C#N)c(C)c1[N+](=O)[O-],6.1
18,CNc1oc(-c2cccs2)nc1S(=O)(=O)c1ccccc1,-18.7
19,CCN(CC)S(=O)(=O)c1ccc(Cl)c(C(=O)Nc2cccnc2)c1,-55.8
20,O=C(c1ccco1)N1CCCN(Cc2cn[nH]c2-c2ccc(-c3ccccc3)cc2)CC1,-59.3
